Inconclusive results are not listed. Activity calls are given as the source filed them. Calls follow the shape of the dose curve; as a rule, active = well fitted cell-killing curve with a large enough effect; inconclusive = small, poorly fitted or top-dose-only effect, or effect the other way; inactive = no such curve, though single readings can be large or run the other way.
Assay: Quantitative High-Throughput drug screen in 47 multiple myeloma cell lines against the NCATS MIPE library collection: KMS28BM_JCRB cell viability assay (AID 1919874); also: nearly all actives have a fitted effect of over 35% in size
Details: CellTiter-Glo ATP, 48 h; series mostly up to 45.8 µM; viability, % of control: at the top concentration
Summary of the method: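 500 cells/well; MIPE 4.0 drugs pin-transferred; 48 h, 37C, 5% CO2. CellTiter-Glo, 5 min RT, luminescence. Controls: DMSO 100%, media 0%.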
Potency is read from the fitted curve at half-maximal effect.

SMILES | viability, % of control | Potency
Cn1c(=O)c2[nH]cnc2n(C)c1=O | 111% (inactive) | 
CC[C@@]1(O)C(=O)OCc2c1cc1n(c2=O)Cc2cc3c(CN(C)C)c(O)ccc3nc2-1 |  | 0.662 µM (active)
O=c1[nH]cc(F)c(=O)[nH]1 | 106% (inactive) | 
CC#C[C@]1(O)CC[C@H]2[C@@H]3CCC4=CC(=O)CCC4=C3[C@@H](c3ccc(N(C)C)cc3)C[C@@]21C |  | 7.43 µM (active)
CC(CCc1ccc(O)cc1)NCCc1ccc(O)c(O)c1 (centres undefined) |  | 26.4 µM (active)
Cc1ccccc1N1C(=O)c2cc(S(N)(=O)=O)c(Cl)cc2NC1C (centres undefined) | 140% (inactive) | 
COc1ccc2c(c1)c(CC(=O)O)c(C)n2C(=O)c1ccc(Cl)cc1 | 102% (inactive) | 
NC(=O)NO |  | 0.935 µM (active)
CNCCCC12CCC(c3ccccc31)c1ccccc12 |  | 16.6 µM (active)
COc1cc2nc(N3CCN(C(=O)c4ccco4)CC3)nc(N)c2cc1OC |  | 10.5 µM (active)
COc1ccccc1OCC(O)CN1CCN(CC(=O)Nc2c(C)cccc2C)CC1 (centres undefined) | 122% (inactive) | 
O=C1c2c(O)ccc(O)c2C(=O)c2c(NCCNCCO)ccc(NCCNCCO)c21 |  | 0.662 µM (active)
Nc1nc2c(ncn2COC(CO)CO)c(=O)[nH]1 |  | 29.6 µM (active)
CN(C)C(=O)C(CCN1CCC(O)(c2ccc(Cl)cc2)CC1)(c1ccccc1)c1ccccc1 |  | 18.7 µM (active)
CC1COc2c(N3CCN(C)CC3)c(F)cc3c(=O)c(C(=O)O)cn1c23 (centres undefined) | 96.1% (inactive) | 
CCCCc1oc2ccccc2c1C(=O)c1cc(I)c(OCCN(CC)CC)c(I)c1 |  | 20.9 µM (active)
Nc1ccn([C@H]2CC[C@@H](CO)O2)c(=O)n1 | 109% (inactive) | 
COc1ccccc1N1CCN(CC(O)COc2cccc3ccccc23)CC1 (centres undefined) |  | 13.2 µM (active)
CC(C)NCC(O)c1ccc(O)c(O)c1 (centres undefined) |  | 7.43 µM (active)
CN(C)CCCN1c2ccccc2CCc2ccc(Cl)cc21 |  | 20.9 µM (active)
CN(CCOc1ccc(NS(C)(=O)=O)cc1)CCc1ccc(NS(C)(=O)=O)cc1 | 96.7% (inactive) | 
CCN1CCCC1CNC(=O)c1cc(S(=O)(=O)CC)c(N)cc1OC (centres undefined) | 103% (inactive) | 
Cn1cnc2c1c(=O)[nH]c(=O)n2C |  | 14.8 µM (active)
CC(C(=O)O)c1cccc(C(=O)c2ccccc2)c1 (centres undefined) | 107% (inactive) | 
